# This is part of a sample that, as a whole, favours compounds with a hit. Of some 83,000 tested, about 20% had one in any assay.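 Compound tested at a single concentration for 48 hours in 96-well plates; a percent growth value below 10 was scored as active.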 Values without a mark were called inactive. Active and inactive are the calls of the source.
# Experiments:
# Experiment in all cases: NCI-60 one-dose screen, 48 h (100 = growth as untreated, 0 = no growth, -100 = all killed)
# Details in all cases: 10 µM
# NCI-H23 lung = system: NCI-H23 lung
# NCI-H226 lung = system: NCI-H226 lung
# NCI-H322M lung = system: NCI-H322M lung
# HOP-62 NSCLC = system: HOP-62 NSCLC
# NCI-H460 lung = system: NCI-H460 lung
# NCI-H522 lung = system: NCI-H522 lung
# A549/ATCC NSCLC = system: A549/ATCC NSCLC
# 786-0 renal = system: 786-0 renal
# COLO 205 colon = system: COLO 205 colon
# DU-145 prostate = system: DU-145 prostate
Structure (SMILES),growth (NCI-H23 lung),growth (NCI-H226 lung),growth (NCI-H322M lung),growth (HOP-62 NSCLC),growth (NCI-H460 lung),growth (NCI-H522 lung),growth (A549/ATCC NSCLC),growth (786-0 renal),growth (COLO 205 colon),growth (DU-145 prostate)
COc1ccc(Cn2c(C(N)=O)cc3c2-c2nc(N)ncc2CCC3)cc1,106%,98.6%,89.1%,100%,97.7%,103%,93.7%,101%,101%,99.4%
COc1ccc(-c2nc(-c3nc4cc(Cl)c(F)cc4[nH]3)c3ccccn23)cc1,85.8%,85.1%,69.6%,89.5%,81.1%,39.5%,49.4%,79.9%,79.1%,80.3%
COc1ccc(/C(=C2/O[C@@H]([C@H]3COC(C)(C)O3)[C@H]3OC(C)(C)O[C@@H]23)c2cc(OC)c(OC)c(OC)c2)cc1O,81.2%,113%,91.5%,91.3%,104%,51.8%,80.1%,86.3%,121%,45.6%
Cc1ccc(CC#N)cc1C,110%,96.1%,101%,101%,99.1%,98%,109%,103%,111%,85.4%
COc1cc(-c2cc(/C=C3\C(=O)Nc4cc(Cl)ccc43)[nH]n2)cc(OC)c1OC,69.7%,50.4%,47.5%,43.3%,34.7%,31.9%,43%,93.7%,7.07% (active),43.8%
COC(=O)C(C(C[N+](=O)[O-])c1ccccc1)=P(c1ccccc1)(c1ccccc1)c1ccccc1 (stereo not given),92.4%,96.6%,94.3%,96.1%,101%,83.3%,101%,96.1%,106%,89.6%
COc1cccc(NC(=O)c2sc3nc4c(cc3c2N)C(O)CCC4)c1 (stereo not given),33.1%,66.9%,44.5%,32.6%,10.2%,-10.5% (active),22.3%,43.5%,-7.73% (active),-10.9% (active)
COc1cc(Cc2cc(-c3ccc(Cl)cc3)n[nH]c2=O)ccc1O,83.5%,224%,119%,104%,74.2%,105%,58.6%,103%,111%,128%
COc1cc(-c2nc(-c3nnc(-c4ccccc4Cl)o3)c3ccccn23)cc(OC)c1OC,91.1%,84%,88.3%,87.2%,95.4%,78.4%,72%,105%,85.4%,98.5%
COc1cc2nc(Nc3cccc(C(=O)O)c3)nc(N)c2cc1OC,128%,91.4%,126%,-37.3% (active),108%,87.4%,104%,-9.99% (active),111%,102%
COc1ccc2c(c1)/C(=C\c1c[nH]c3ccc(OC)cc13)C(=O)N2,49.4%,72.7%,54.7%,51%,53.2%,50.3%,30.8%,70.9%,36.7%,63.1%
CN1CCC(CNc2cc(C3(C(=O)Nc4cc(C(=O)Nc5ccc(Cl)c(C(F)(F)F)c5)ccc4F)CC3)ncn2)CC1,44%,72.5%,39.4%,-47.2% (active),3.98% (active),46.6%,13.4%,-38.4% (active),-67.3% (active),40.5%
COc1cc2c(cc1OC)N(CCO)C1=C(C(=O)OC1)C2c1ccc(Cl)c(Cl)c1 (stereo not given),104%,103%,95.2%,98%,104%,77.4%,98.6%,93.5%,116%,109%
CCOC(=O)C(=Cc1ccc(Br)cc1)C(=O)OCC,17.6%,-33.6% (active),39%,0.525% (active),22.4%,-65.1% (active),-25.6% (active),-79% (active),-70.5% (active),6.17% (active)
CC(=O)OCc1cc(-c2nc3ccccc3[nH]c2=O)nn1-c1ccc(Cl)cc1,91.5%,93%,107%,94.9%,104%,-30.6% (active),52%,96.4%,126%,110%
CCOC(=O)N1C/C(=C/c2ccc(Cl)cc2)C(=O)/C(=C/c2ccc(Cl)cc2)C1,72.1%,39.3%,79.2%,64.7%,77.8%,65.5%,61.1%,65.6%,45.3%,46.3%
O=C(Nc1cccc(-n2cc(-c3ccncc3)c(-c3ccc(O)c(Cl)c3)n2)c1)c1cc(C(F)(F)F)cc(C(F)(F)F)c1,57.5%,75.9%,74.3%,78.9%,21.5%,24.3%,33.7%,71.4%,94.8%,73.5%
CCN(CC)CCOc1nc2ccccc2c2c1-c1ccc(OC)cc1C2=O,-29% (active),14%,-29.3% (active),-4.04% (active),-34.4% (active),-56.4% (active),-28.5% (active),0.417% (active),-57.1% (active),-8.05% (active)
CC(=O)N1N=C(c2ccc(Cl)cc2)CC1c1sc(Cl)nc1Cl (stereo not given),87.4%,43.1%,62.9%,103%,107%,81%,78.5%,84.7%,108%,74.7%
CCN(CC)CCCC(C)Nc1ccc2ccc(Cl)cc2n1 (stereo not given),98.5%,93.1%,102%,86.9%,102%,92%,98.3%,93.8%,95.7%,114%
CSc1nn(-c2ccccc2)c2ncnc(Oc3ccc(C)cc3)c12,91.8%,81.4%,82%,67.5%,91%,75.5%,80%,65.4%,113%,105%
S=c1[nH]ccn1-c1c(Cl)cccc1Cl,100%,98.6%,102%,93.5%,101%,11%,28.9%,98.8%,115%,125%
COc1cc(-c2cc(/C=C/C(=O)c3ccc(Cl)c(Cl)c3)[nH]n2)cc(OC)c1OC,101%,81.7%,62.7%,75.9%,79.4%,38%,88.3%,69.7%,78%,62.4%
COc1ccc(Cl)cc1-n1nnc(-c2nc3ccccc3[nH]2)c1N,92.8%,60%,75%,37.3%,27.7%,68.6%,61.8%,58.1%,98.1%,93.4%
CCCCCCCC(C)NCCO (stereo not given),102%,97.4%,88.9%,99.3%,106%,84.9%,93.5%,94.7%,107%,106%
O=c1oc2cc(OS(=O)(=O)c3ccccc3)ccc2c2c1CCCCC2,68.4%,59.6%,82.6%,78.2%,28.4%,66.4%,34.7%,68.8%,31.1%,84.8%
O=c1[nH]c(-c2ccc(Cl)cc2)nc2sc3c(c12)CCCC3,86.1%,78.1%,114%,55.7%,52.2%,82.4%,95.8%,95.7%,109%,63.9%
